# Screening results: PubChem BioAssay, The Scripps Research Institute Molecular Screening Center
# HTR5A ag: HTR5A agonism, opioid heterodimer counter-screen; P47898; HTR5A agonist assay, luminescence, cell-based; activation, % at 9.3 µM; hit rate 0.61% among 340,000; AID 504692; in the data active = activation mostly above about 9.5%, no sharp cut-off; inactive = mostly below about 7.6%;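 note: 0% = cells with vehicle only and 100% = reference agonist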
# HTR2A ag: agonists of mouse serotonin 5-HT2A receptor (HTR2A); AID 624169; hit rate 0.66% among 360,000; activation, % at 7.6 µM; P35363; CHO-K1 mHTR2A beta-arrestin complementation, luminescence; percent of 30 µM serotonin response;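 active = activation above a run cutoff, the mean activation of all tested compounds plus 3 SD, cut at about 14% in these data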;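 note: 0% = plate median of compound wells and 100% = 30 µM serotonin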
# Target sequence (P35363 whole entry, looked up): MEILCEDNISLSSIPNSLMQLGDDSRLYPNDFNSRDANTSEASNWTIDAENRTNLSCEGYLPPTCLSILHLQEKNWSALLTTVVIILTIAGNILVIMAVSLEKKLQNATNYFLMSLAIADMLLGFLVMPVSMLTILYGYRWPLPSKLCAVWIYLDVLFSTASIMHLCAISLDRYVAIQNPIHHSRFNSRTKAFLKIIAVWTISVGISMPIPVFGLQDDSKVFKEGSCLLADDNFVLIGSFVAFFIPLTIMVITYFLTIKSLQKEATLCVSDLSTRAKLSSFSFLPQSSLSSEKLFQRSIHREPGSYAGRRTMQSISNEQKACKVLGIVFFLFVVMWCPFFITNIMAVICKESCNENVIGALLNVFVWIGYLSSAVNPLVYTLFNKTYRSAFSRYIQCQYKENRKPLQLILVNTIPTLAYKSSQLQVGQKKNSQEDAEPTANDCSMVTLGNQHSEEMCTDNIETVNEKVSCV
# MOR-DOR ag: agonists of human mu-delta opioid receptor heterodimerization; cells, OPRM1-OPRD1 heterodimerization, luminescence; activation, % at 9.3 µM; hit rate 0.3% among 340,000; AID 504326; in the data active = activation above about 18%;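 note: 0% = vehicle-treated cells and 100% = reference agonist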
# OPRM1-OPRD1 inv: inverse agonists of human mu-delta opioid receptor heterodimerization; cell-based MOR-DOR heterodimer luminescence, inverse agonism; inhibition, % at 9.3 µM; hit rate 0.21% among 340,000; AID 504357; in the data active = inhibition above about 22%, passing the limit was not always enough;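 note: 0% = cells with DMSO and 100% = wells without cells with DMSO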
# HTR5A inv ag: counter-screen for OPRM1-OPRD1 inverse agonists: human HTR5A inverse agonism. AID 504634. P47898. HTR5A cell line, luminescence. hit rate 0.083% among 340,000. inhibition, % at 9.3 µM; in the data active = inhibition mostly above about 23%, no sharp cut-off; inactive = mostly below about 18%;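 note: 0% = cells with DMSO and 100% = no-cell wells with DMSO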
# OPRM1 ag: OPRM1 agonism in mouse HTR2A counterscreen. hit rate 5.3% among 2,300. U2OS OPRM1 beta-arrestin PathHunter, luminescence; DMSO 0%, DAMGO 9.3 µM 100%. shares compounds with HTR2A ag. activation, % at 9.3 µM. AID 624380;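 active = mean activation above the mean of DMSO-only wells plus 3 SD, cut at about 0.5% in these data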
# m5-HT2A ag conf: confirmation of mouse HTR2A serotonin receptor agonists. AID 624381. CHO-K1 PathHunter beta-arrestin recruitment, luminescence; DMSO 0%, 30 µM serotonin 100%. shares compounds with HTR2A ag. activation, % at 7.6 µM. hit rate 19% among 2,300;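 active = mean activation across triplicates above the hit threshold derived in the original primary screen, cut at about 15% in these data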
# The depositor's hits bear a star; / = not tested or not shown. Rows were chosen to be rich in hits. Some 1.6% of all compounds tested hit in one or more screens of this group.
SMILES,HTR5A ag,HTR2A ag,MOR-DOR ag,OPRM1-OPRD1 inv,HTR5A inv ag,OPRM1 ag,m5-HT2A ag conf
COC(=O)[C@@]1(Cc2ccc(OC)cc2)[C@@H]2[C@@H](CC(=O)[C@H]2CC(=O)C(=O)N(C)C)CN1C(=O)c1ccccc1,1,18*,-2,13,-4,-1,-2
COC(=O)c1c(-c2ccc(N(C)C)cc2)oc2c1C(OC)CCC2 (stereo not drawn),/,-1,/,/,/,/,/
COc1ccc(S(=O)(=O)NCC2CCCN(C(=O)c3cccnc3C)C2)cc1 (stereo not drawn),1,15*,-2,8,-3,0,3
Cc1cnc(NC(=O)C2(c3ccccc3)CC2)s1,-2,21*,2,-9,-6,0,-5
COc1ccc(CN2CCN(c3ncccn3)CC2)c(C)c1C,10,34*,5,-28,3,0,130*
CC(=O)N1CCN(C(=O)c2ccc(Cl)c(NC(=O)c3cccs3)c2)CC1,4,15*,0,2,13,-1,-3
COc1cccc(NC(C(=O)Nc2cccc(C(C)=O)c2)c2ccccc2)c1 (stereo not drawn),4,4,1,-6,3,/,/
CCOCCn1c(CN2CCN(CC)CC2)nc2c1c(=O)n(C)c(=O)n2C,4,48*,2,-9,-19,0,-1
COCCNC(=O)C1CCCN(Cc2ccc(C#N)cc2)CC1 (stereo not drawn),/,-3,/,/,/,/,/
N#Cc1ccc(OCC(=O)N2CCCC2=O)cc1,5,15*,-3,12,-13,0.7*,2
Cc1cc(C)n(C(=O)c2cc([N+](=O)[O-])cc([N+](=O)[O-])c2)n1,-5,45*,5,-26,15,0,-3
O=C1C=C(c2ccc(-c3ccccc3)c(F)c2)C[C@@H](c2ccc(F)cc2)C1,5,2,1,-6,-5,/,/
COC(=O)c1ccccc1NC(=O)N1CCN(S(=O)(=O)c2ccc(Cl)cc2)CC1,-3,17*,3,-17,-34,-1,-3
CC(C)NC(=O)c1cc(C2CCCCN2C(=O)c2ccccc2)on1 (stereo not drawn),/,-1,/,/,/,/,/
NC[C@H](O)c1ccc(O)c(O)c1,6,36*,3,-14,-4,0,143*
O=Cc1cn(-c2ccccc2)nc1-c1ccc(F)cc1,2,3,9,-47,-6,/,/
Cc1cccc(C)c1NC(=O)C(c1ccc(C#N)cc1)n1c(=O)c(-c2cc3ccccc3[nH]2)nc2ccccc21 (stereo not drawn),/,-2,/,/,/,/,/
COc1cc(/C=N/N=C2/C(=O)Nc3ccccc32)cc(OC)c1O,-5,0,0,1,33,/,/
COc1cccc(CN2CCN(Cc3cc(OC)c(OC)c(OC)c3)CC2)c1OC,-2,0,-1,4,7,/,/
COc1ccc(C(=O)NNC2=CC(=O)CC(C)(C)C2)cc1,-4,19*,-1,6,-11,-1,1
CC1CN(CC(=O)NCc2ccccc2)CC(C)O1 (stereo not drawn),2,15*,-1,7,-6,0,1
CC(C)c1cc(C(=O)N2CCCC(Nc3ccc(F)cc3)C2)nc(N)n1 (stereo not drawn),1,16*,-3,15,8,0,0
O=C(Nc1ncn[nH]1)C(F)(F)C(F)F,-1,5,-1,4,5,/,/
Cc1nc(-c2ccccc2)sc1C(=O)NS(=O)(=O)c1ccc(CN2CCN(c3ccccc3)CC2)cc1,/,-1,/,/,/,/,/
C/C=C/c1cccc(-c2nc(C(=O)N3CCOCC3)cc3c2[C@H](CCO)N(C(=O)NC(C)C)C3)c1,/,-6,/,/,/,/,/
SMILES,HTR5A ag,HTR2A ag,MOR-DOR ag,OPRM1-OPRD1 inv,HTR5A inv ag,OPRM1 ag,m5-HT2A ag conf
COc1ccc(OC)c(C2=Nn3c(nnc3-c3cc(OC)c(OC)c(OC)c3)SC2)c1,-2,15*,2,-11,-42,0,7
CCn1c(SCC(=O)Nc2cc(C)on2)nnc1-c1ccc(S(=O)(=O)N2CCCC2)cc1,-2,0,-1,7,6,/,/
COc1cccc(-c2nc(NC(C)C)c3ccccc3n2)c1O,-2,46*,-1,4,5,0,48*
COc1cc(OC)cc(C(=O)c2c(C)c(C#N)c3ccccn23)c1,1,2,-2,12,-3,/,/
CC(=O)c1ccc(OCC(O)CN2CCN(c3ccccn3)CC2)cc1 (stereo not drawn),/,37*,/,/,/,-1,92*
CCN(Cc1ccccc1)S(=O)(=O)c1ccc(C(=O)N(CCCN(C)C)c2nc3cc4c(cc3s2)OCCO4)cc1,-5,-10,3,-18,14,/,/
COc1cc2c(cc1OC)CN(c1nc(CN3CCCC3)nc3sc(C)c(C)c13)CC2,-2,35*,-4,18,-34,-1,32*
COc1cccc(-c2nc(Oc3cccc(C)c3C)c3ccccc3n2)c1O,3,2,0,0,-23,/,/
COc1ccc(/C=N/NC(=O)c2cc3c(ccc4ccccc43)o2)cc1OC,3,-9,1,-8,-9,/,/
Cc1ccc(/C=C/c2nnc(-c3cccs3)o2)cc1,-6,1,5,-33,13,/,/
O=C(c1ccco1)N1CCN(Cc2ccc(Cl)cc2)CC1,-7,21*,1,-6,18,0,88*
Cn1c(=O)[nH]c(NC2CCCCC2)c(N=O)c1=O,3,3,0,-1,-12,/,/
Cn1nc(C(C)(C)C)cc1C(=O)N1CCCCC1c1cc(C(=O)Nc2ccc(F)c(Cl)c2)no1 (stereo not drawn),/,0,/,/,/,/,/
CC(=O)c1cn(CC(=O)Nc2ccccc2)c2ccccc12,5,20*,-2,10,-12,-1,1
Nc1ccc(C(=O)N/N=C\C=C\c2ccc([N+](=O)[O-])cc2)cc1,9,17*,11,-48,-24,0,4
Cc1ccc(NC(=O)NC(=O)COC(=O)c2ccc(O)cc2O)c(C)c1,/,15*,/,/,/,0,-1
COc1cccc(-c2n[nH]nc2C2=CC(=O)C[C@H](c3ccc(F)cc3)C2)c1,/,22*,/,/,/,0,0
COc1ccc2[nH]c(C)c(CCN(Cc3cccs3)C(=S)Nc3ccccc3)c2c1,4,8,0,0,-11,/,/
